This is a sample that favours compounds with a hit; in the whole collection about 1.1% have one here.
BioA inh: M. tuberculosis BioA enzyme inhibitors, primary screen, biochemical, plate reader, single point, HTS | 7,8-diaminopelargonic acid synthase BioA (Mycobacterium tuberculosis) | purified M. tuberculosis BioA enzyme | inhibition, % at 9.99 µM | actives 0.096% (n = 360,000) | AID 602481, 2012; in the data active = inhibition above about 40%
RecA splice inh: Mtb RecA intein splicing inhibitors, primary screen, biochemical, fluorescence, HTS; Protein RecA (Mycobacterium tuberculosis (strain ATCC 25618 / H37Rv)), P9WHJ3; cell-free RecA intein splicing; inhibition, % (no concentration beside the values); actives 0.75% (n = 290,000); in the data active = inhibition above about 30%
Target sequence (P9WHJ3 whole entry, looked up, canonical isoform): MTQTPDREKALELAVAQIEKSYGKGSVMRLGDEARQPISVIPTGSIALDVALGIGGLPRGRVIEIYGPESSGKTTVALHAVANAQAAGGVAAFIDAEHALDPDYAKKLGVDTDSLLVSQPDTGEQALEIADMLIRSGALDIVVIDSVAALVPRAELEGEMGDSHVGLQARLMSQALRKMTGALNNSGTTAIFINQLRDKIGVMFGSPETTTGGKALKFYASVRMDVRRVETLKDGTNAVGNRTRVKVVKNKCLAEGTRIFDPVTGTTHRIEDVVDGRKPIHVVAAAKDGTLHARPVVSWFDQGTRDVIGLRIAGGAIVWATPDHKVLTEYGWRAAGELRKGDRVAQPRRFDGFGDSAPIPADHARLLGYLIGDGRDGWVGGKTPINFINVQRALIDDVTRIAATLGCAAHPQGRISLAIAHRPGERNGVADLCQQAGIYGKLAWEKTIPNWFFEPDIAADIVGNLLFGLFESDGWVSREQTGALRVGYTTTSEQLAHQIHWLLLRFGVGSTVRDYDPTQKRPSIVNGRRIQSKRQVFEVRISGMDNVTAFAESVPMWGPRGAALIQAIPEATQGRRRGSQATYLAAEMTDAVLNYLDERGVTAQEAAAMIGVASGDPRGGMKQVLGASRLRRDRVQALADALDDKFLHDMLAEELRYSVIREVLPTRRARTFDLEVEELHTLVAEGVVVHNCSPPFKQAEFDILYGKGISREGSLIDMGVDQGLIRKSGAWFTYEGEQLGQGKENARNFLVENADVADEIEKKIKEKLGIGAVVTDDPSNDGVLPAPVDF
Mtb betalactam: beta-lactam sensitization of Mtb H37Rv, H37Rv | actives 0.27% (n = 330,000) | M. tuberculosis H37Rv growth with meropenem, percent inhibition | inhibition, % at 25 µM; call rule not given here;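 also: growth measured after seven days incubation then overnight dye step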
BJeLR lethal: MLPCN primary cell-based screen for lethality selective to Ras in HRASV12 cells; BJeLR (HRASV12) viability, CellTiter-Glo ATP luminescence, 48 h; inhibition, % (concentration not given with the values); actives 0.17% (n = 300,000); in the data active = inhibition above about 50%
CCHF vOTU inh-1: CCHFV vOTU protease inhibitors, primary screen, biochemical, Pep-AMC substrate, fluorescence; Crimean-Congo hemorrhagic fever virus L polyprotein viral ovarian tumor (vOTU) protease …; inhibition, % at 11.5 µM; actives 0.55% (n = 370,000); AID 651958, 2012
Yp Topo-I inh: Yersinia pestis topoisomerase I inhibitors, primary screen, biochemical, cleavage product accumulation, plate reader, single point. DNA topoisomerase I (Yersinia pestis CO92). activity, % at 10 µM. actives 0.064% (n = 360,000). AID 504884, 2011. Y. pestis Topo-I cleavage product accumulation; in the data active = activity above about 50%, passing the limit was not always enough
CCHF vOTU inh-2: CCHFV vOTU protease inhibitors, confirmation, biochemical, Pep-AMC substrate, fluorescence; shares compounds with CCHF vOTU inh-1; inhibition, % at 11.5 µM; Recombinant CCHFV vOTU; actives 17% (n = 1,900)
Large screens that a line does not name were inactive (follow-up assays come after a bar, where shown). Rule as the data show it, unless noted: active = inhibition above about 30%; inactive = the rest.

C[C@H](NC(=O)C[C@@H]1C=C[C@H](NC(=O)C2CCOCC2)[C@H](CO)O1)c1ccccc1	none (no result: RecA splice inh, Mtb betalactam, BJeLR lethal, CCHF vOTU inh-1, Yp Topo-I inh)
O=C1NC(c2ccc(-c3ccccc3[N+](=O)[O-])o2)C(C(=O)c2ccc(F)cc2)C(O)(C(F)(F)F)N1 (stereo unspecified)	RecA splice inh 83, CCHF vOTU inh-1 42 | CCHF vOTU inh-2 inactive
O=C1c2ccccc2C(Nc2ccccc2)N1c1cccnc1 (stereo unspecified)	none
O=C(N[C@H]1CC[C@H](CCNC(=O)C2CCCCC2)O[C@@H]1CO)c1ccncc1	none (no result: RecA splice inh, Mtb betalactam, BJeLR lethal, CCHF vOTU inh-1, Yp Topo-I inh)
CN1C(=O)c2cc(NC(=O)C3CC3)ccc2OC[C@@H]2O[C@@H](CC(=O)NCCc3ccncc3)CC[C@H]21	none (no result: RecA splice inh, Mtb betalactam, BJeLR lethal, CCHF vOTU inh-1, Yp Topo-I inh)
O=C1SCCN1N=Cc1ccc([N+](=O)[O-])o1	CCHF vOTU inh-1 32 (no result: RecA splice inh, Mtb betalactam, BJeLR lethal) | CCHF vOTU inh-2 inactive
C[n+]1c(-c2ccccc2)cc2c(=Cc3ccc([N+](=O)[O-])cc3)c3ccccc3n21	CCHF vOTU inh-1 93 (no result: BioA inh, RecA splice inh, Mtb betalactam, BJeLR lethal) | CCHF vOTU inh-2 57
COc1cccc(-c2cc(C(F)(F)F)nc(-n3cc(C)cn3)n2)c1	CCHF vOTU inh-1 35.4 (no result: BioA inh) | CCHF vOTU inh-2 inactive
CCOC(=O)CSc1nc2sc3c(c2c(=O)n1-c1ccc(OCC)cc1)CCN(C)C3	none
O=C(NCCCO)c1ccc2nc(-c3ccco3)c(-c3ccco3)nc2c1	CCHF vOTU inh-1 40.1 (no result: BioA inh, RecA splice inh, Mtb betalactam, BJeLR lethal) | CCHF vOTU inh-2 55.4
CC(=O)c1ccc(NC(=S)Nc2cccc3cnccc23)cc1	CCHF vOTU inh-1 39 (no result: BioA inh) | CCHF vOTU inh-2 81
O=C(NCc1ccc(N2CCCC2=O)cc1)c1cc(COc2c(F)cccc2F)on1	CCHF vOTU inh-1 38 | CCHF vOTU inh-2 inactive
Cc1ccc(S(=O)(=O)Nc2ccc3c(c2)CC(=O)N([C@H](C)CO)C[C@H](C)[C@H](CN(C)CC2CCCCC2)O3)cc1	none (no result: RecA splice inh, Mtb betalactam, BJeLR lethal, CCHF vOTU inh-1, Yp Topo-I inh)
CN(C1=C(N2CCCCC2)C(=O)c2ccccc2C1=O)c1ccccc1	CCHF vOTU inh-1 41 | CCHF vOTU inh-2 inactive
O=C1c2ccccc2C(=O)c2c1cccc2-n1nnc2ccccc21	none
CCCCCc1cc(=O)oc2c(C(CCN3CCCC(C)C3)c3cc(OC)c(OC)c(OC)c3)c(OC)cc(OC)c12 (stereo unspecified)	none (no result: CCHF vOTU inh-1)
O=C(CSc1ccc(Br)c2cccc(Cl)c12)Nc1ccc(S(=O)(=O)Nc2nccs2)cc1	CCHF vOTU inh-1 35.7 (no result: BioA inh) | CCHF vOTU inh-2 inactive
Cc1ccc(-n2c3c(cc(C(=O)NCc4ccco4)c2=O)C(=O)CCC3)cc1	none
O=C(Cc1ccccc1Cl)Nc1ccc(S(=O)(=O)Nc2nccs2)cc1	none
C[C@@H]1CN([C@H](C)CO)C(=O)c2cccc(N(C)C)c2O[C@@H]1CN(C)S(=O)(=O)c1cn(C)cn1	none (no result: RecA splice inh, Mtb betalactam, BJeLR lethal, CCHF vOTU inh-1, Yp Topo-I inh)
CN(C)CC/C=C1\c2ccccc2Sc2ccc(Cl)cc21	none
CCOc1ccc2c(c1)C(C)=CC(C)(C)N2	CCHF vOTU inh-1 39.6 (no result: RecA splice inh, BJeLR lethal) | CCHF vOTU inh-2 inactive
CC1(C)CC(=O)C2=C(C1)OC(N)=C(C#N)C2c1cccc(OC(=O)c2ccco2)c1 (stereo unspecified)	none
CC1CCN(C2=C(NS(=O)(=O)c3ccccc3)C(=O)c3ccccc3C2=O)CC1	none (no result: BioA inh)
O=C(NC[C@@H]1[C@@H](c2ccccc2)[C@H](CO)N1Cc1ccccn1)C1CC1	none (no result: RecA splice inh, Mtb betalactam, BJeLR lethal, CCHF vOTU inh-1, Yp Topo-I inh)
CC1(C(=O)Nc2ccc(F)cc2F)CCN1C(=O)CCC1CCCC1 (stereo unspecified)	CCHF vOTU inh-1 33 (no result: RecA splice inh, Mtb betalactam, BJeLR lethal) | CCHF vOTU inh-2 inactive
Cc1noc(C)c1NC(=O)Nc1ccc2c(c1)C(=O)N([C@@H](C)CO)C[C@@H](C)[C@@H](CN(C)C(=O)C1CCCCC1)OCCCC[C@H](C)O2	none (no result: RecA splice inh, Mtb betalactam, BJeLR lethal, CCHF vOTU inh-1, Yp Topo-I inh)

High-throughput results deposited in PubChem by several laboratories.
